# In PubChem BioAssay:
# Values joined by “and” are separate entries in the source; they are usually repeats but may differ in a detail not shown here. Equal entries are not always repeated. Active and inactive are the calls of the source.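 Rule for the calls, unless noted: active = thallium flux through the channel raised or lowered by more than 3 SD from vehicle-only wells, actives on both sides; inactive = the rest.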
# Tests used:
# [1] = system: Hepatitis C virus NS3 helicase; assay: HCV NS3 helicase inhibitors, primary screen, biochemical, fluorescence polarization, NIH Clinical Collection (AID 743270; call rule not given here); details: NS3 helicase binding to Cy5-dT15 DNA, stronger effect = higher value, concentration not given here
# [2] = molecular target: Single-stranded DNA-binding protein (Escherichia coli (strain K12)) (UniProt P0AGE0); assay: E. coli SSB displacement from DNA, counter-screen for HCV NS3 helicase inhibitor project, biochemical, fluorescence polarization, NIH Clinical Collection (AID 743271; in the data active = inhibition above about 28%); details: stronger effect = higher value, concentration not given here
# [3] = fluorescence interference in NS3h assay format, artefact control for HCV NS3 helicase inhibitor project, biochemical, NIH Clinical Collection (AID 743272; call rule not given here;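 note: HCV NS3 helicase with a Cy5 labelled single stranded DNA probe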); details: fluorescence interference counterscreen, stronger effect = lower value
# [4] = stimulators of nuclear beta-catenin in C2C12, primary screen, imaging, WNT3A-conditioned medium, mouse C2C12, NPC library (AID 1117326; in the data active = nuclear beta-catenin stimulation mostly above about 4.2%, no sharp cut-off; inactive = mostly below about 10%); details: stronger effect = higher value
# [5] = stimulators of insulin release from INS-1E, primary screen, cell-based, 5 mM glucose, NPC library (AID 1117329;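 active = compound raises insulin release from rat beta cells at 5 mM glucose, no numeric limit stated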); details: rat INS-1E insulin secretion, at 10 µM, stronger effect = higher value
# [6] = growth inhibition of GSK3B-pretreated HCT116 cells – cell-based, CellTiter-Glo, 0.2 to 20 µM (AID 1117336;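 active = compounds lowering colon cancer cell viability after pretreatment blocking the GSK3B kinase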); details: HCT116 viability after GSK3B inhibitor, at 20 µM, stronger effect = higher value
# [7] = inhibition of endothelial tube formation, primary screen, imaging, VEGF stimulated, CD31 staining, tube area, NPC library (AID 1117340;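 active = compound that reduces growth-factor-driven endothelial tube area in a mixed cell culture, no cutoff stated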); details: VEGF-stimulated ADSC/ECFC co-culture, at 10 µM, stronger effect = higher value
# [8] = glucagon-like peptide 1 release enhancers, primary assay, NCI-H716 cell line, NPC library (AID 1117341;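 active = compound raises GLP1 secretion from the human gut endocrine cells, with no numeric limit stated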); details: NCI-H716 cells, at 10 µM, stronger effect = higher value
# [9] = HCT116 colon cancer cell growth inhibition, primary screen, CellTiter-Glo luminescence, NPC library (AID 1117342;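 active = compounds that lower survival of HCT116 colon cancer cells in the luminescence readout, no numeric limit stated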); details: at 20 µM (top of the series)
# [10] = CellTiter-Glo luminescent readout of SW480 viability loss, NPC library primary (AID 1117343;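 active = compounds that lower viability of the colon cancer cells in the luminescence readout, with no numeric limit stated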); details: CellTiter-Glo luminescence; at 20 µM (top of the series)
# [11] = decreased DLD-1 cellular survival, CellTiter-Glo luminescent readout, NPC compound collection, primary HTS (AID 1117346;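 active = compounds that lower survival of DLD-1 colon cancer cells in the luminescence readout, no cutoff given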); details: DLD-1 viability, CellTiter-Glo luminescence; at 20 µM (top of the series)
# [12] = molecular target: 6-phosphogluconate dehydrogenase, decarboxylating (Homo sapiens) (UniProt P52209); assay: 6PGD enzyme inhibitors, primary screen, biochemical, human, recombinant enzyme, NADPH absorbance (AID 1159550;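 active = at least 20% inhibition of 6-phosphogluconate dehydrogenase activity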); details: recombinant 6PGD, NADPH absorbance 341 nm; at 10 µM; stronger effect = higher value
# [13] = differential killing of epithelial or mesenchymal cells, primary screen, imaging, PC-3E GFP, TEM4-18 mCherry, co-culture (AID 1345086;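 active = compounds killing one labelled cell type while sparing the other, by normalised counts and ratio limits, not self-fluorescent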;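 for all read-outs here: cells exposed to compound for 72 h before imaging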;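 for red/green cell ratio (normalised): normalised mesenchymal count divided by normalised epithelial count so high means epithelial killing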); details: imaging cell counts, at 1 µM; for red/green cell ratio (normalised): actives lie on both sides, counts scaled to control wells, 1 = unselective
# [14] = survival rescue of mitochondrial mutant cells in low glucose, primary screen, MELAS cybrids, Rieske KO mouse fibroblasts, CellTiter-Glo (AID 1508586;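 active = mean z-score across replicates of 1.96 or higher in either the MELAS or the Rieske mutant cell line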;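 note: z relative to plate mean and SD of compound and empty wells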)
# [15] = molecular target: NAD(+) hydrolase SARM1 (Homo sapiens) (UniProt Q6SZW1); assay: SARM1 TIR NADase inhibitors, cell lysate, NAD-Glo luminescence (AID 1508614;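 active = compound whose remaining NAD level is above about 45 nM, limit read from the data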;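 note: higher remaining NAD means stronger inhibition of SARM1 NADase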); details: SAM-TIR HEK293T lysate NADase, at 1 µM, stronger effect = higher value
# [16] = molecular target: Mitogen-activated protein kinase 7 (Homo sapiens) (UniProt Q13164); assay: ERK5 transactivation activators in reporter cells, primary screen, cell-based, HTS (AID 1508626;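 active = luciferase signal above three times the same-plate solvent-only control wells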;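 note: luciferase driven by Gal4-ERK5 fusion binding five Gal4 sites before minimal TATA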); details: HeLa Gal4-ERK5 transactivation, 18 h, at 5 µM, stronger effect = higher value
# [17] = system: F380Y; assay: modulators of BK channel variants, profiling panel, selectivity assay, cell-based, U2OS BacMam, thallium flux, beta subunits (AID 1259406); details: at 30 µM;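 note: initial slope of Thallos dye fluorescence rise after thallium is added; log ratio against the mean of 0.3% DMSO vehicle wells on the same plate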
# [18] = system: F380Y/beta2Delta; assay: as above; details: at 30 µM
# [19] = molecular target: Calcium-activated potassium channel subunit alpha-1 (Homo sapiens) + Leucine-rich repeat-containing protein 26 (Homo sapiens) (UniProt Q12791+Q2I0M4); assay: as above; details: F380Y/Slo1WT/gamma1, at 30 µM
# [20] = sensitizers of A549 cells to miR-34 induction, primary screen, imaging, A549 dox-inducible miR-34, nuclei and caspase counts (AID 1347080;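 active = compounds whose cell count with miR-34 switched on is under 0.7 times the count with it off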); details: A549 miR-34 inducible, Hoechst nuclei count, 48 h
# [21] = measured here: epithelial PC-3E GFP cell survival
# [22] = measured here: mesenchymal TEM4-18 mCherry cell survival
# [23] = MELAS cybrid survival, CellTiter-Glo 48 h, stronger effect = higher value
# [24] = Rieske KO mouse fibroblast survival, CellTiter-Glo 72 h
# [25] = stronger effect = lower value, cell number ratio, induced over uninduced
# [26] = measured here: relative caspase fold change +Dox/-Dox
# [27] = measured here: total cells with miR-34 induction, stronger effect = lower value
# [28] = measured here: total cells without miR-34 induction
# Sequence of Calcium-activated potassium channel subunit alpha-1 (Homo sapiens) + Leucine-rich repeat-containing protein 26 (Homo sapiens) (Q2I0M4 whole entry, looked up, one chain of several): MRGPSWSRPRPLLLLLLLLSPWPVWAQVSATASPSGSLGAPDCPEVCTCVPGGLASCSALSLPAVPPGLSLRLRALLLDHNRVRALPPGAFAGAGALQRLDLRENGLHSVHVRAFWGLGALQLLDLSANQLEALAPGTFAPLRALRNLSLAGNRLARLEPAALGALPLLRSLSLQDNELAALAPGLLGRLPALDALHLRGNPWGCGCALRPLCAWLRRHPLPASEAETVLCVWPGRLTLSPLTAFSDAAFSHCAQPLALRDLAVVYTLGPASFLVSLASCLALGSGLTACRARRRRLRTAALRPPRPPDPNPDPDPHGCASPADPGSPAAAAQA
# Sequence of NAD(+) hydrolase SARM1 (Homo sapiens) (Q6SZW1 whole entry, looked up, the tested form may be a part): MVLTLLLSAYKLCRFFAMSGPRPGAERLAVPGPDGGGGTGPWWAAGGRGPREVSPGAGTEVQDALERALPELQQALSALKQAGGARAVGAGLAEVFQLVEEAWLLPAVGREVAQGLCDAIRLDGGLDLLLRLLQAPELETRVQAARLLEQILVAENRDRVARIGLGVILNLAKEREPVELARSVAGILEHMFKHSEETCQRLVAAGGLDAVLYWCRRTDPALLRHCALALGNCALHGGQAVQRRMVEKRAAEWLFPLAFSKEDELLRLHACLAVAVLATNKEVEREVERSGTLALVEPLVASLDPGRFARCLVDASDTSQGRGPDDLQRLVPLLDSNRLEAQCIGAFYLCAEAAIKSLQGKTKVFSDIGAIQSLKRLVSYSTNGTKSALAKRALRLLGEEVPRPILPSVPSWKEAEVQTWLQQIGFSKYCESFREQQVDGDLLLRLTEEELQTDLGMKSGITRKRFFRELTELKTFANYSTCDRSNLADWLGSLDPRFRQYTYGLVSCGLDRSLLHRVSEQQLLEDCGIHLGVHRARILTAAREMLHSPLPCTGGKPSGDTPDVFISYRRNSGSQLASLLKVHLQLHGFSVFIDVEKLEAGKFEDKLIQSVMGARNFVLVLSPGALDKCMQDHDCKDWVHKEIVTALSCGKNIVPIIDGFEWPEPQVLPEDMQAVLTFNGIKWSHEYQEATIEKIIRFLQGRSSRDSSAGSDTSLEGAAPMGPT
# Sequence of 6-phosphogluconate dehydrogenase, decarboxylating (Homo sapiens) (P52209 whole entry, looked up): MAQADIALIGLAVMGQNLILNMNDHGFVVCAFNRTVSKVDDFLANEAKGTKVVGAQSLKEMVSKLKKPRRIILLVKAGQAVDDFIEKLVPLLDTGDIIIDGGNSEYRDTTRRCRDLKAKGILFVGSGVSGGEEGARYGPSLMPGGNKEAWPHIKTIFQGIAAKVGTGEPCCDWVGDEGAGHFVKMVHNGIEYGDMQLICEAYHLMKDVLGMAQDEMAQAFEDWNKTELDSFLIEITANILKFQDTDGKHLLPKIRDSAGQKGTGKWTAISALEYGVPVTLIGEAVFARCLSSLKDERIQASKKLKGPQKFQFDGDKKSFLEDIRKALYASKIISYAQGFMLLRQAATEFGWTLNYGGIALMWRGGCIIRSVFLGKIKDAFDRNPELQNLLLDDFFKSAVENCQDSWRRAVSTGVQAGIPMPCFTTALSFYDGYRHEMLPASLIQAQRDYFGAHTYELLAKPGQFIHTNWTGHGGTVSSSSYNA
# Sequence of Mitogen-activated protein kinase 7 (Homo sapiens) (Q13164 whole entry, looked up, the tested form may be a part): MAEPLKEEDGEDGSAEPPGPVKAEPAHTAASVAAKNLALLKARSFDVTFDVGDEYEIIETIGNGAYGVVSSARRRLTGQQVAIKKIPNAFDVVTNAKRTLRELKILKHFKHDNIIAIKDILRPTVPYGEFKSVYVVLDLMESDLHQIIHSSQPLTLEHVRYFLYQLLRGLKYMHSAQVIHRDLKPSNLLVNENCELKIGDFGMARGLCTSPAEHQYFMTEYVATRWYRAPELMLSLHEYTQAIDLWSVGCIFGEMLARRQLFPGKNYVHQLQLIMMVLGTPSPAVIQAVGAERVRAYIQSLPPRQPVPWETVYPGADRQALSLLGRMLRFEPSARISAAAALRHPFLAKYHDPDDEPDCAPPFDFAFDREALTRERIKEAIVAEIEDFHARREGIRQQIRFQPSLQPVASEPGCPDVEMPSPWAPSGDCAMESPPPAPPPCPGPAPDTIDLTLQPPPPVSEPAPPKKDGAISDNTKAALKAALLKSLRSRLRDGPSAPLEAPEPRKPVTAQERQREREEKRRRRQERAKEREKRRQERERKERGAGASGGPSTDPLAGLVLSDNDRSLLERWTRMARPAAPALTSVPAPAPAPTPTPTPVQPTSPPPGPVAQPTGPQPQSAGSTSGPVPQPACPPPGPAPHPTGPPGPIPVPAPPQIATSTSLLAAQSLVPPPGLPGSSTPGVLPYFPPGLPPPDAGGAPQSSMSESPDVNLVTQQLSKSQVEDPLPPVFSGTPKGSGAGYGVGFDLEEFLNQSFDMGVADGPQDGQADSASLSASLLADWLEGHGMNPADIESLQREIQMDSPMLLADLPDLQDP
compound,measurement,setting,value
CC[N+](C)(C)c1cccc(O)c1,inhibition,[1],-1.36% (inactive)
same,inhibition,[2],0.29% (inactive)
same,fluorescence ratio,[3],0.96 (inactive)
same,nuclear beta-catenin stimulation,[4]; at 10 µM,-1.7% (inactive)
same,nuclear beta-catenin stimulation,"[4]; stimulation, at 2 µM",0.9%
same,insulin secretion stimulation,[5],0% (inactive)
same,viability decrease,[6],-29% (inactive)
same,tube area decrease,[7],-7.4% (inactive)
same,GLP1 secretion stimulation,[8],0.7% (inactive)
same,inhibition of viability,[9],-0.1% (inactive)
same,viability decrease (inhibition),[10],-11.1% (inactive)
same,viability decrease (inhibition),[11],-13.2% (inactive)
same,inhibition,[12],-4.48% (inactive)
same,red/green cell ratio (normalised),[13],1.2 (inactive)
same,normalised cell number,[13]; [21],0.65
same,normalised cell number,[13]; [22],0.78
same,z-score,[14]; [23],-0.344 (inactive)
same,z-score,[14]; [24],0.198
same,remaining NAD,[15],10 nM (inactive)
same,luciferase signal,[16],68 AU (inactive)
same,log fold change Tl+ flux,[17],0.0242 (inactive)
same,log fold change Tl+ flux,[18],0.0329 (inactive)
same,log fold change Tl+ flux,[19],-0.0327 (inactive)
OC(CCN1CCCCC1)(c1ccccc1)C1CCCCC1 (centres undefined),inhibition,[1],-5.91% (inactive)
same,inhibition,[2],-2.76% (inactive)
same,fluorescence ratio,[3],0.95 (inactive)
same,nuclear beta-catenin stimulation,[4]; at 10 µM,-1.1% (inactive)
same,nuclear beta-catenin stimulation,"[4]; stimulation, at 2 µM",7.5%
same,insulin secretion stimulation,[5],12.4% (inactive)
same,viability decrease,[6],-59.3% (inactive)
same,tube area decrease,[7],5% (inactive)
same,GLP1 secretion stimulation,[8],3.3% (inactive)
same,inhibition of viability,[9],34.2% (inactive)
same,viability decrease (inhibition),[10],67.1% (active)
same,viability decrease (inhibition),[11],18.6% (inactive)
same,inhibition,[12],5.23% (inactive)
same,red/green cell ratio (normalised),[13],1.08 (inactive)
same,normalised cell number,[13]; [21],0.92
same,normalised cell number,[13]; [22],1
same,z-score,[14]; [23],0.423 (inactive)
same,z-score,[14]; [24],0.169
same,remaining NAD,[15],10 nM (inactive)
same,luciferase signal,[16],56 AU (inactive)
same,log fold change Tl+ flux,[17],0.0654 (inactive)
same,log fold change Tl+ flux,[18],-0.0109 (inactive)
same,log fold change Tl+ flux,[19],-0.0285 (inactive)
CN(C)CCCN1c2ccccc2CCc2ccccc21,nuclear beta-catenin stimulation,[4]; at 10 µM,0.8% (inactive)
same,nuclear beta-catenin stimulation,"[4]; stimulation, at 2 µM",-0.2%
same,insulin secretion stimulation,[5],5.55% (inactive)
same,viability decrease,[6],57.9% (active)
same,tube area decrease,[7],0.8% (inactive)
same,GLP1 secretion stimulation,[8],10% (inactive)
same,inhibition of viability,[9],36.7% (inactive)
same,viability decrease (inhibition),[10],70.5% (active)
same,viability decrease (inhibition),[11],-1.6% (inactive)
same,inhibition,[12],2.5% (inactive)
same,red/green cell ratio (normalised),[13],1.07 (inactive)
same,normalised cell number,[13]; [21],1.07
same,normalised cell number,[13]; [22],1.14
same,z-score,[14]; [23],-0.849 (inactive) and -0.557 (inactive)
same,z-score,[14]; [24],0.136 and -0.674
same,remaining NAD,[15],10 nM (inactive)
same,luciferase signal,[16],44 AU (inactive)
same,log fold change Tl+ flux,[17],0.14 (active)
same,log fold change Tl+ flux,[18],0.118 (active)
same,log fold change Tl+ flux,[19],0.0488 (inactive)
CC(C)[N+](C)(CCOC(=O)C1c2ccccc2Oc2ccccc21)C(C)C,inhibition,[1],-1.36% (inactive)
same,inhibition,[2],0.29% (inactive)
same,fluorescence ratio,[3],0.96 (inactive)
same,nuclear beta-catenin stimulation,[4]; at 10 µM,1.3% (inactive)
same,nuclear beta-catenin stimulation,"[4]; stimulation, at 2 µM",3.3%
same,insulin secretion stimulation,[5],0.2% (inactive)
same,viability decrease,[6],-14.9% (inactive)
same,tube area decrease,[7],9.2% (inactive)
same,GLP1 secretion stimulation,[8],0.4% (inactive)
same,inhibition of viability,[9],6.7% (inactive)
same,viability decrease (inhibition),[10],-1.5% (inactive)
same,viability decrease (inhibition),[11],-16.9% (inactive)
same,inhibition,[12],6.27% (inactive)
same,red/green cell ratio (normalised),[13],1.27 (inactive)
same,normalised cell number,[13]; [21],1.02
same,normalised cell number,[13]; [22],1.3
same,z-score,[14]; [23],0.349 (inactive)
same,z-score,[14]; [24],0.213
same,remaining NAD,[15],10 nM (inactive)
same,luciferase signal,[16],48 AU (inactive)
same,log fold change Tl+ flux,[17],0.0202 (inactive)
same,log fold change Tl+ flux,[18],0.0277 (inactive)
same,log fold change Tl+ flux,[19],-0.0355 (inactive)
CN(C)CC/C=C1\c2ccccc2COc2ccccc21,inhibition,[1],-1.36% (inactive)
same,inhibition,[2],4.1% (inactive)
same,fluorescence ratio,[3],0.9 (inactive)
same,nuclear beta-catenin stimulation,[4]; at 10 µM,-0.4% (inactive)
same,nuclear beta-catenin stimulation,"[4]; stimulation, at 2 µM",0.3%
same,insulin secretion stimulation,[5],-0.9% (inactive)
same,viability decrease,[6],-44.3% (inactive)
same,tube area decrease,[7],-0.9% (inactive)
same,GLP1 secretion stimulation,[8],5.2% (inactive)
same,inhibition of viability,[9],12% (inactive)
same,viability decrease (inhibition),[10],54.8% (active)
same,viability decrease (inhibition),[11],-3.7% (inactive)
same,inhibition,[12],2.99% (inactive)
same,fold change,[20]; [25],0.953 (inactive) and 0.908 (inactive) and 0.946 (inactive)
same,fold change,[20]; [26],1.39 and 2.7 and 1.08
same,cell count,[20]; [27],9160 and 8980 and 8750
same,cell count,[20]; [28],9610 and 9880 and 9250
same,z-score,[14]; [23],0.295 (inactive)
same,z-score,[14]; [24],0.581
same,remaining NAD,[15],10 nM (inactive)
same,luciferase signal,[16],96 AU (inactive)
same,log fold change Tl+ flux,[17],0.0501 (inactive)
same,log fold change Tl+ flux,[18],0.0812 (active)
same,log fold change Tl+ flux,[19],0.0287 (inactive)
CC(=O)[C@H]1CC[C@H]2[C@@H]3C[C@H](C)C4=CC(=O)CC[C@]4(C)[C@H]3[C@@H](O)C[C@]12C,inhibition,[1],-0.45% (inactive)
same,inhibition,[2],0.29% (inactive)
same,fluorescence ratio,[3],0.99 (inactive)
same,nuclear beta-catenin stimulation,[4]; at 10 µM,0.3% (inactive)
same,nuclear beta-catenin stimulation,"[4]; stimulation, at 2 µM",-0.3%
same,insulin secretion stimulation,[5],0% (inactive)
same,viability decrease,[6],-48.8% (inactive)
same,tube area decrease,[7],13.8% (inactive)
same,GLP1 secretion stimulation,[8],0.4% (inactive)
same,inhibition of viability,[9],14.4% (inactive)
same,viability decrease (inhibition),[10],11.1% (inactive)
same,viability decrease (inhibition),[11],-5.4% (inactive)
same,inhibition,[12],-11.2% (inactive)
same,fold change,[20]; [25],0.951 (inactive) and 0.798 (inactive)
same,fold change,[20]; [26],1.06 and 1.54
same,cell count,[20]; [27],6580 and 6920
same,cell count,[20]; [28],6920 and 8680
same,z-score,[14]; [23],0.756 (inactive)
same,z-score,[14]; [24],1.33
same,remaining NAD,[15],10 nM (inactive)
same,luciferase signal,[16],84 AU (inactive)
same,log fold change Tl+ flux,[17],-0.0207 (inactive)
same,log fold change Tl+ flux,[18],-0.0669 (inactive)
same,log fold change Tl+ flux,[19],-0.019 (inactive)
C[C@]12CCC(=O)C=C1CC[C@@H]1[C@@H]2[C@@H](O)C[C@@]2(C)[C@H]1CC[C@]2(O)C(=O)COC(=O)CCC(=O)O,inhibition,[1],-1.36% (inactive)
same,inhibition,[2],-0.48% (inactive)
same,fluorescence ratio,[3],1 (inactive)
same,nuclear beta-catenin stimulation,[4]; at 10 µM,0.9% (inactive)
same,nuclear beta-catenin stimulation,"[4]; stimulation, at 2 µM",3%
same,insulin secretion stimulation,[5],1.4% (inactive)
same,viability decrease,[6],0.2% (inactive)
same,tube area decrease,[7],5.6% (inactive)
same,GLP1 secretion stimulation,[8],-1.5% (inactive)
same,inhibition of viability,[9],6.6% (inactive)
same,viability decrease (inhibition),[10],-13.6% (inactive)
same,viability decrease (inhibition),[11],13.1% (inactive)
same,inhibition,[12],1.94% (inactive)
same,fold change,[20]; [25],0.985 (inactive)
same,fold change,[20]; [26],1.65
same,cell count,[20]; [27],7160
same,cell count,[20]; [28],7270
same,remaining NAD,[15],10 nM (inactive)
same,luciferase signal,[16],96 AU (inactive)
same,log fold change Tl+ flux,[17],0.0328 (inactive)
same,log fold change Tl+ flux,[18],0.00491 (inactive)
same,log fold change Tl+ flux,[19],0.0102 (inactive)
